Screening data deposited in PubChem BioAssay by Broad Institute.
The sample as a whole holds a higher share of hits than the screen did.
IDE exosite inh: exo-site inhibitors of human insulin-degrading enzyme | 17,000 tested, 6.3% active | purified IDE, FL-6b probe fluorescence polarization; stronger effect = lower value | P14735 | z-score at 20 µM;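 active means z-score of -3 or lower, meaning strong loss of probe binding signal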;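 further: His-tagged human IDE residues 42-1019 made in E. coli with 30 nM FL-6b probe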
Target sequence (P14735 42-1019 limits assumed): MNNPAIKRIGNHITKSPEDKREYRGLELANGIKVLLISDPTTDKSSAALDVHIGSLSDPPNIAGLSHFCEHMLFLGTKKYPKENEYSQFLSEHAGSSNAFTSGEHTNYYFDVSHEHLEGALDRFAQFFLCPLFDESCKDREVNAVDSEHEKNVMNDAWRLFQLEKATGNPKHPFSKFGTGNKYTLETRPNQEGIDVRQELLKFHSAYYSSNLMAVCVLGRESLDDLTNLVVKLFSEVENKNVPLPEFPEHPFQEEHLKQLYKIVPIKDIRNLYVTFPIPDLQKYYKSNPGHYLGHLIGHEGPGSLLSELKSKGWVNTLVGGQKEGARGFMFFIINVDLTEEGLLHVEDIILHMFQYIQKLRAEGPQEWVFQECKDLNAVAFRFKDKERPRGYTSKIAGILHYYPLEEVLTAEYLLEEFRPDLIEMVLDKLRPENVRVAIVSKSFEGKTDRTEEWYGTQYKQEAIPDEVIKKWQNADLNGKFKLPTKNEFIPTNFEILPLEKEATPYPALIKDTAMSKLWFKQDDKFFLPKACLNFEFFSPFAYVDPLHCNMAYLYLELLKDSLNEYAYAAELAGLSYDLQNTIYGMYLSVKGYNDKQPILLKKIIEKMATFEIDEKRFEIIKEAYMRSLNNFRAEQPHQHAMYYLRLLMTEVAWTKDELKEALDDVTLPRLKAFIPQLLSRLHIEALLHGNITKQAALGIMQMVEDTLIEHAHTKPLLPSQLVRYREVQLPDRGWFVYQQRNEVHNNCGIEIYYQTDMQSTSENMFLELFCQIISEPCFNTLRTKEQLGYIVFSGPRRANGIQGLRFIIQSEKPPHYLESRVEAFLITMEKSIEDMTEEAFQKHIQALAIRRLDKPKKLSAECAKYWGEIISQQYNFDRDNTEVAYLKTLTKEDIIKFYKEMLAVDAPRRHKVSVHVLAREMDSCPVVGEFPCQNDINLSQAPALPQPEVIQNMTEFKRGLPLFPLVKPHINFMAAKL
Starred values were filed as active, the others as inactive; ! = not confirmed by another sample.

SMILES | IDE exosite inh
O=C(C1CCOCC1)N1CC(=O)N2[C@H](CO)[C@H](c3ccc(Br)cc3)[C@H]2C1 | 0.69
Cc1cccc(-c2ccc([C@@H]3[C@@H](CO)N4C(=O)CN(C(=O)c5ccccc5)C[C@H]34)cc2)c1 | -1.4
O=C(C1CC1)N1CC(=O)N2[C@H](CO)[C@H](c3ccc(C#Cc4cccc(F)c4)cc3)[C@H]2C1 | -9.6*
COc1ccc(-c2ccc([C@@H]3[C@H](C#N)N[C@H]3CO)cc2)cc1 | 4.1
COc1ccc2c3c([nH]c2c1)[C@@H](CO)N(Cc1ccccc1F)CC31CCN(C(=O)C2CC2)CC1 | -3.6*
O=C(CN1CCOCC1)N1CCCCN2[C@H](C1)[C@H](c1ccc(C#Cc3ccccc3)cc1)[C@@H]2CO | -13*
O=C(Nc1cccc(F)c1)N1CC(=O)N2[C@H](CO)[C@@H](c3ccc(-c4cccc(F)c4)cc3)[C@H]2C1 | 2.1
O=C(Cc1ccccn1)N1CC(=O)N2[C@H](CO)[C@@H](c3ccc(-c4ccc(F)cc4)cc3)[C@@H]2C1 | 2.1
c1ccc(CN2C[C@@H]3N[C@H](C2)C3c2ccc(-c3ccncc3)cc2)cc1 (stereo partly drawn) | 2.4
O=C(C1CCCCC1)N1CC(=O)N2[C@@H](CO)[C@@H](c3ccc(-c4cccnc4)cc3)[C@@H]2C1 | -0.39
O=C(CN1CCOCC1)N1CC(=O)N2[C@@H](CO)[C@H](c3ccc(-c4ccccc4)cc3)[C@@H]2C1 | 1.5
CCCNC(=O)N(C)C[C@H]1Oc2ncc(C#CC3CCCCC3)cc2C(=O)N([C@@H](C)CO)C[C@H]1C | -1.1
CCN(C[C@@H]1[C@@H](c2ccc(C3=CCCCC3)cc2)[C@@H](CO)N1C(C)=O)C(C)=O | -0.15
Cc1ccccc1-c1ccc([C@H]2[C@@H](CO)N3C(=O)CN(C(=O)Nc4ccc(F)cc4)C[C@H]23)cc1 | -21*
COc1ccc2c3c(n(C)c2c1)[C@H](CO)N(C)CC31CN(C(=O)Nc2c(C)noc2C)C1 | 0.53
C[C@@H]1CN([C@@H](C)CO)C(=O)c2cc(NS(=O)(=O)c3ccc(Cl)cc3)ccc2O[C@@H](C)CCCCO[C@@H]1CN(C)C(=O)CCCN(C)C | 1.7
CCS(=O)(=O)Nc1ccc2c(c1)C(=O)N(C)C[C@@H](OC)[C@@H](C)CN(CC1CCCCC1)[C@H](C)CO2 | -0.42
CN(C)CC(=O)N1CCCCN2[C@H](CO)[C@H](c3ccc(-c4ccccc4)cc3)[C@@H]2C1 | 2.3
COc1ccc(NC(=O)N2CC(=O)N3[C@H](CO)[C@@H](c4ccc(/C=C/c5ccccc5)cc4)[C@@H]3C2)cc1 | 1
O=S(=O)(c1ccccc1F)N1CCCCN2[C@@H](CO)[C@@H](c3ccc(-c4ccccc4)cc3)[C@@H]2C1 | 0.014
O=C(c1ccccc1)N1CC(=O)N2[C@@H](CO)[C@@H](c3ccc(C#CC4CC4)cc3)[C@@H]2C1 | 1
CCS(=O)(=O)N1CCC2(CC1)CN(C(=O)c1cccc(F)c1)[C@@H](CO)c1c2c2ccc(OC)cc2n1C | 0.76
CO[C@H]1CN(C)C(=O)c2cc(NS(=O)(=O)c3cccc(Cl)c3)ccc2OC[C@H](C)NC[C@H]1C | -0.89
CC(C)c1cn(CC[C@H]2CC[C@@H](NS(=O)(=O)c3ccc(F)cc3)[C@H](CO)O2)nn1 | 0.21
CCS(=O)(=O)N1CCCCN2[C@H](CO)[C@@H](c3ccc(C#Cc4ccccc4OC)cc3)[C@@H]2C1 | -11*
SMILES | IDE exosite inh
CCS(=O)(=O)N1CC(=O)N2[C@H](C1)[C@@H](c1ccc(-c3ccc(C)cc3)cc1)[C@@H]2CO | 0.29
O=C(C1CCOCC1)N1CC(=O)N2[C@H](C1)[C@H](c1ccc(C#CC3CC3)cc1)[C@@H]2CO | 2
CCCC#Cc1ccc([C@H]2[C@H]3CN(C(=O)NC4CCCC4)CC(=O)N3[C@H]2CO)cc1 | -0.53
O=C(c1ccccn1)N1CC(=O)N2[C@H](CO)[C@H](c3ccc(C#CCc4ccccc4)cc3)[C@@H]2C1 | -1.8
CC(C)CC#Cc1ccc([C@@H]2[C@@H](CO)N3C(=O)CN(C(=O)c4ccc5c(c4)OCO5)C[C@@H]23)cc1 | 2.2
C/C=C/c1ccc(C2[C@@H]3CN(C(=O)Cc4ccncc4)C[C@H]2N3)cc1 (stereo partly drawn) | 2.8
O=C(C[C@@H]1C[C@@H]2c3cc(NC(=O)CC4CC4)ccc3O[C@@H]2[C@H](CO)O1)NCC1CC1 | -0.63
O=C(c1ccccn1)N1CC(=O)N2[C@@H](CO)[C@H](c3ccc(C#CC4CCCC4)cc3)[C@@H]2C1 | 3.9
CNC[C@H]1OCCCC[C@H](C)Oc2ccc(NC(=O)Nc3ccc(OC)cc3)cc2C(=O)N([C@@H](C)CO)C[C@@H]1C | 1.5
COc1ccc2c3c([nH]c2c1)[C@H](CO)N(S(=O)(=O)c1cn(C)cn1)CC31CCN(Cc2ccccc2Cl)CC1 | -0.12
OC[C@@H]1[C@H](c2ccc(-c3ccccc3F)cc2)[C@@H]2CN(Cc3ccncc3)CCCCN12 | -0.44
COc1ccccc1NC(=O)N1[C@H](CO)[C@H](c2ccccc2)[C@@H]1C#N | -2.1
CCC(=O)N1[C@@H]2CN(S(=O)(=O)c3ccc(F)cc3)c3ccccc3[C@@H]2[C@@H]1CO | 3.4
COc1ccccc1-c1ccc([C@@H]2[C@H](CO)N3CCCCN(C(=O)NC4CCCC4)C[C@@H]23)cc1 | -16*
O=C(c1ccc(F)cc1)N1CCCCN2[C@H](C1)[C@H](c1ccc(C#CC3(O)CCCC3)cc1)[C@@H]2CO | 4
CCCNC(=O)N1CC(=O)N2[C@H](C1)[C@@H](c1ccc(C#Cc3ccc(F)cc3)cc1)[C@@H]2CO | 1.2
COc1ccc(S(=O)(=O)Nc2ccc3c(c2)OC[C@H](C)NC[C@@H](C)[C@@H](OC)CN(C)C3=O)cc1 | -0.74
O=C(C1CCOCC1)N1CC(=O)N2[C@@H](CO)[C@@H](c3ccc(C#CC4CCCCC4)cc3)[C@@H]2C1 | 0.43
Cc1cccc(-c2ccc([C@H]3[C@H](CO)N4C(=O)CN(C(=O)c5ccccc5)C[C@@H]34)cc2)c1 | -7.4*
OC[C@H]1[C@@H](c2ccc(C#CC3CCCC3)cc2)[C@@H]2CN(CCC(F)(F)F)CCCCN12 | 3.8
O=C(NC[C@H]1[C@@H](c2ccccc2)[C@@H](CO)N1Cc1ccccn1)NC1CCCC1 | 0.7
O=C(Nc1ccccc1F)N1CCCCN2[C@H](CO)[C@H](c3ccc(C#Cc4cccnc4)cc3)[C@H]2C1 | -6.9*
C(=C\c1ccc(C2[C@@H]3CN(Cc4ccccn4)C[C@H]2N3)cc1)/c1ccccc1 (stereo partly drawn) | -5.2*
O=C(C1CCCC1)N1CC(=O)N2[C@H](CO)[C@@H](c3ccc(-c4ccccc4F)cc3)[C@H]2C1 | 2.8
COc1cccc(S(=O)(=O)N2CCCCN3[C@H](C2)[C@@H](c2ccc(C#CC4CC4)cc2)[C@@H]3CO)c1 | 3
SMILES | IDE exosite inh
O=C(Cc1ccncc1)NCC[C@@H]1CC[C@@H](NS(=O)(=O)c2ccccc2Cl)[C@@H](CO)O1 | 1.8
CO[C@@H]1CN(C)C(=O)c2cc(NC(=O)c3ccc(Oc4ccccc4)cc3)ccc2OC[C@@H](C)NC[C@@H]1C | -11*
COc1ccccc1-c1ccc([C@H]2[C@@H](C#N)N(C(=O)C3CC3)[C@H]2CO)cc1 | -5.3*
CN(C)CC(=O)N1[C@H](C#N)[C@@H](c2ccc(/C=C/c3ccccc3)cc2)[C@H]1CO | -5.4*
O=C(c1cccc(F)c1)N1CC(=O)N2[C@@H](CO)[C@H](c3ccc(-c4cccnc4)cc3)[C@@H]2C1 | 1.5
C/C=C/c1ccc([C@@H]2[C@@H](CO)N3C(=O)CN(Cc4ccc(C)cc4)C[C@@H]23)cc1 | 1.2
